Records with an inconclusive call do not appear. Where a call stands in place of a potency, no number is given. The source made the active and inactive calls. Calls follow the shape of the full dose curve.

The assay in a line: qHTS assay for small molecule disruptors of the mitochondrial membrane potential - cell viability (AID 720634).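 Also: human HepG2 liver cancer cells; nearly all actives have a fitted effect of over 20% in size.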 The conditions noted are these: HepG2 viability, ATP luminescence (CellTiter-Glo), 1 h; series mostly up to 83.2 µM. From the text: U.S. Tox21 Program National Center for Advancing Translational Sciences [NCATS] NIH Chemical Genomics Center [NCGC] U.S. Environmental Protection Agency [EPA] National Institutes of Environmental Health Sciences [NIEHS] National Toxicology Program [NTP] U.S. Food and Drug Administration [FDA] Tox21 Assay Overview: Mitochondrial membrane potential (MMP), one of the parameters for mitochondrial function, is generated by mitochondrial electron transport chain that creates an electrochemical gradient by a series of redox reactions. This gradient drives the synthesis of ATP, a crucial molecule for various cellular processes. Measuring MMP in living cells is commonly used to assess the effect of chemicals on mitochondrial function; decreases in MMP can be detected using lipophilic cationic fluorescent dyes. […] The dye accumulates in the mitochondria of healthy cells as aggregates, with red fluorescence. The mitochondrial potential decreases and the dye could not accumulate in the mitochondria and remains in the cytoplasm in monomers, with green fluorescence. In addition to the mitochondrial potential assay, these cells were also used to test the cytotoxicity by determining the cell viability in the culture based on the quantitation of ATP present. The cytotoxicity was measured in the same assay well of MMP assay.
Tox21 Assay Protocol Summary: 2,000 HepG2 cells in 5 uL/well were dispensed into black, clear-bottom 1536-well plates using a Multidrop Combi (Thermo Scientific) dispenser. The assay plates were incubated for an overnight at 37 C to allow cells to attach to the wells, followed by the transfer of 23 nL compound or DMSO vehicle by a pin tool (Kalypsys). The plates were incubated for 1 hr at 37 C and 5% CO2, followed by the addition of 5 uL of 2X m-MPI dye into each well using Flying Reagent Dispenser (Aurora Discovery) and then CellTiter-Glo reagent was added at 4 uL/well and incubated 30 min at room temperature. Then luminescence intensity was quantified on a ViewLux CCD-based plate reader.
(Quantitative high-throughput screening tests each substance at several concentrations.)
As for `COc1cc(C(C)(C)C)c(O)c(C(C)(C)C)c1`, the Potency entry was “inactive”. Next, `O=C(O)Cc1sc(-c2ccccc2)nc1-c1ccc(Cl)cc1`: “inactive”.

In the case of `CC(C)(C)c1ccc(OCC2CO2)cc1` (stereo not given), the Potency result is “inactive”.

In the case of `COC(=O)C(C)=O`, the Potency result was “inactive”.

As to `Oc1ccc2c(c1)OCO2`, the Potency entry is “inactive”.

With `C=CC[N+]1([C@H]2C[C@H]3[C@@H]4CC[C@H]5C[C@H](OC(C)=O)[C@@H](N6CCCCC6)C[C@]5(C)[C@H]4CC[C@]3(C)[C@H]2OC(=O)CC)CCCCC1`, the Potency entry is “inactive”.

As to `FC(F)(F)C(F)(F)C(F)(F)C(F)(F)C(F)(F)C(F)(F)CCI`, the Potency entry is “inactive”. Next, `CCC(=O)OC(C)(C)C1CC=C(C)CC1` (stereo not given): “inactive”.

In the case of `CC(=O)OC/C=C/c1ccccc1`, the Potency entry is “inactive”. Next, `CCN(CC)CCOC(=O)C1(c2ccccc2)CCCC1`: “inactive”; `COc1ccc2[nH]c(S(=O)Cc3ncc(C)c(OC)c3C)nc2n1` (stereo not given): “inactive”; `c1ccc(OCc2ccc(CCCN3CCOCC3)cc2)cc1`: “inactive”. Next, `CCCCOC(=O)/C=C\C(=O)OCCCC`: “inactive”; `CN(C)C/C=C(/c1ccc(Br)cc1)c1cccnc1`: “inactive”. Take `NC(N)=N/N=C/c1c(Cl)cccc1Cl`: the Potency result was “inactive”. Next, `CC(=O)/C(C)=C/C1C(C)=CCCC1(C)C` (stereo not given): “inactive”.

As for `CC(=O)[C@@]1(O)CC[C@H]2[C@@H]3C[C@H](C)C4=CC(=O)CC[C@]4(C)[C@H]3CC[C@@]21C`, the Potency entry was “inactive”.

On to `Cc1ccc(C(=O)C(C)CN2CCCCC2)cc1` (stereo not given), for which the Potency result was “inactive”. Next, `COc1ccccc1OC(=O)Oc1ccccc1OC`: “inactive”. Take `CCC(C)N(C)C(=O)c1cc2ccccc2c(-c2ccccc2Cl)n1` (stereo not given): the Potency entry is “inactive”. Next, `CCOc1ccc2[nH]cc(C(=O)NCc3ccccc3)c(=O)c2n1`: “inactive”. Next, `O=C(O)/C=C/c1cnc[nH]1`: “inactive”. Next, `CCc1nn(C2CCCCC2)c2cc(C3(C#N)CCC(C(=O)O)CC3)ccc12` (stereo not given): “inactive”; `CC(C)(C)C1CCCCC1O` (stereo not given): “inactive”; `Cc1ncsc1CCO`: “inactive”. For the molecule `Cl/C(=C\n1cncn1)c1ccc(Cl)cc1Cl`, the Potency result is “inactive”. With `NCc1ccccc1`, the Potency entry was “inactive”. Next, `CN(C)CC/C=C1\c2ccccc2COc2ccccc21`: “inactive”; `COC(Cc1ccccc1)OC`: “inactive”. Next, `C=CCCCCCC`: “inactive”; `CCCCCCCCCC(=O)OCC`: “inactive”. In the case of `CNCC[C@@H](Oc1ccccc1C)c1ccccc1`, the Potency result is “inactive”. Next, `CC(=O)c1ccc2c(c1)[C@H](NC(=O)c1ccc(F)cc1)[C@@H](O)C(C)(C)O2`: “inactive”; `Cn1c(N)nc2nc[nH]c2c1=O`: “inactive”. Next, `CCCCCCc1ccc(N)cc1`: “inactive”.

On to `CCN(CCO)CCCC(C)Nc1ccnc2cc(Cl)ccc12` (stereo not given), for which the Potency result is “inactive”. Next, `Cn1c(=O)c2c(ncn2CC(O)CO)n(C)c1=O` (stereo not given): “inactive”; `O=S(=O)(O)c1ccc(O)c2ncccc12`: “inactive”; `C=CC(C)(CCC=C(C)C)OC(=O)c1ccccc1` (stereo not given): “inactive”. Next, `C[C@H](CCC(=O)O)[C@H]1CC[C@H]2[C@@H]3[C@H](O)C[C@@H]4C[C@H](O)CC[C@]4(C)[C@H]3CC[C@]12C`: “inactive”.

(Values after PubChem BioAssay (Tox21).)
